Test results from the supplement of paper PMC8728848.
Many of the other results were omitted from the sample, so the strongest signals are more common in it than they were.

Experiments:
Experiment in all cases: glycan array binding signal (z-score within array); higher = stronger binding
Conditions in all cases: glycan notation: IUPAC condensed, linker removed
[1] = biological target: GlcNAc(b1-3)Gal(b1-4)GlcNAc(b1-3)Gal(b1-4)GlcNAc(b1-2)[GlcNAc(b1-3)Gal(b1-4)GlcNAc(b1-3)Gal(b1-4)GlcNAc(b1-6)]Man(a1-6)[GlcNAc(b1-3)Gal(b1-4)GlcNAc(b1-3)Gal(b1-4)GlcNAc(b1-2)Man(a1-3)]Man(b1-4)GlcNAc(b1-4)[Fuc(a1-6)]GlcNAc
Method in brief: (§1)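 Negative Z-scores can be read as non-binding. The Z-score is calculated within each array and then averaged across arrays of one protein sequence at different concentrations or buffers and across linkers. Arrays, 3228 in all, were curated from the Consortium for Functional Glycomics database and kept only where the protein sequence was available.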

[2] = biological target: GlcNAc(b1-3)Gal(b1-4)GlcNAc(b1-3)Gal(b1-4)GlcNAc(b1-3)Gal(b1-4)GlcNAc(b1-3)Gal(b1-4)GlcNAc(b1-2)Man(a1-3)[GlcNAc(b1-3)Gal(b1-4)GlcNAc(b1-3)Gal(b1-4)GlcNAc(b1-3)Gal(b1-4)GlcNAc(b1-3)Gal(b1-4)GlcNAc(b1-2)Man(a1-6)]Man(b1-4)GlcNAc(b1-4)GlcNAc
Method in brief: as §1

[3] = biological target: GlcNAc(b1-3)Gal(b1-4)GlcNAc(b1-6)[GlcNAc(b1-3)]Gal(b1-4)GlcNAc
Method in brief: as §1

[4] = biological target: GlcNAc(b1-4)[GlcNAc(b1-6)]GalNAc
Method in brief: as §1

[5] = biological target: Man(a1-2)Man(a1-2)Man(a1-3)Man
Method in brief: as §1

[6] = biological target: Man(a1-2)Man(a1-2)Man(a1-6)[Man(a1-3)]Man
Method in brief: as §1

[7] = biological target: Man(a1-2)Man(a1-3)[Man(a1-2)Man(a1-6)]Man(a1-6)[Man(a1-2)Man(a1-2)Man(a1-3)]Man
Method in brief: as §1

[8] = biological target: Man(a1-3)[Man(a1-6)]Man(a1-6)[Man(a1-2)Man(a1-3)]Man(b1-4)GlcNAc(b1-4)GlcNAc
Method in brief: as §1

[9] = biological target: Neu5Ac(a2-3)Gal(b1-3)GlcNAc(b1-4)Gal(b1-4)Glc
Method in brief: as §1

[10] = biological target: Neu5Ac(a2-3)Gal(b1-3)[Neu5Ac(a2-6)]GalNAc
Method in brief: as §1

[11] = biological target: Neu5Ac(a2-3)Gal(b1-4)GlcNAc(b1-3)GalNAc
Method in brief: as §1

[12] = biological target: Neu5Ac(a2-3)Gal(b1-4)GlcNAc6S
Method in brief: as §1

[13] = biological target: Neu5Ac(a2-3)Gal(b1-4)[Fuc(a1-3)]GlcNAc(b1-3)Gal(b1-4)GlcNAc
Method in brief: as §1

[14] = biological target: Neu5Ac(a2-3)Gal(b1-4)[Fuc(a1-3)]GlcNAc6S
Method in brief: as §1

[15] = biological target: Neu5Ac(a2-3)GalNAc(b1-4)GlcNAc
Method in brief: as §1

[16] = biological target: Neu5Ac(a2-3)[GalNAc(b1-4)]Gal(b1-4)GlcNAc
Method in brief: as §1

[17] = biological target: Neu5Ac(a2-6)Gal(b1-4)GlcNAc(b1-2)Man
Method in brief: as §1

[18] = biological target: Neu5Ac(a2-6)Gal(b1-4)GlcNAc(b1-2)Man(a1-3)[GlcNAc(b1-2)Man(a1-6)]Man(b1-4)GlcNAc(b1-4)GlcNAc
Method in brief: as §1

[19] = biological target: Neu5Ac(a2-6)Gal(b1-4)GlcNAc(b1-2)Man(a1-3)[Man(a1-6)]Man(b1-4)GlcNAc(b1-4)GlcNAc
Method in brief: as §1

[20] = biological target: Neu5Ac(a2-6)Gal(b1-4)GlcNAc(b1-2)Man(a1-6)Man(b1-4)GlcNAc(b1-4)GlcNAc
Method in brief: as §1

[21] = biological target: Neu5Ac(a2-6)Gal(b1-4)GlcNAc(b1-2)Man(a1-6)[Man(a1-3)]Man(b1-4)GlcNAc(b1-4)GlcNAc
Method in brief: as §1

[22] = biological target: Neu5Ac(a2-6)Gal(b1-4)GlcNAc(b1-2)[Neu5Ac(a2-6)Gal(b1-4)GlcNAc(b1-4)]Man(a1-3)[GlcNAc(b1-4)][Neu5Ac(a2-6)Gal(b1-4)GlcNAc(b1-2)[Neu5Ac(a2-6)Gal(b1-4)GlcNAc(b1-6)]Man(a1-6)]Man(b1-4)GlcNAc(b1-4)GlcNAc
Method in brief: as §1

B1: GS7807P-bth-537-23-537 (Bacteroides thetaiotaomicron) (protein)
chain: NYENINSNPYEAPDLSADGYALGSAMNNLAGCVVSPDVNTAQFTDCLLGGPLGGYFADSNAGFTETISNFNPKDDWSRVFLKSDKIIPTLYSNLTQVKLVSQNTNDPVPYAIAQVIKVAAMHRVTDAFGPIPYSQIGANGEIATPYDSQEVTYNTFFDELNAAIATLNENSNEQLVPTADYIYKGDVKKWIRFANSLKLRLAIRIAYANPVKAQQMAEEAVNPANGGVIESNADNATWNYFETSQNPIYVATRYNQVQTSDHGGVPCLTGGDTHAAADIICYMNGYKDNRREKFFTKSEWAGQDYVGMRRGIVIPELKTTGHKYSGVNIAPTSPLYWMNAAEVAFLRAEGQAVFNFSMGGTAESFYNQGIRLSFEQWGADGVEDYLKDDVNKPTAYTDPAGTNTYQNALSNITIKWNDSADKEEKQERIIVQKWIANWQLGNEAWADFRRTGYPKLIPVKENKSGGVVDSEKGARRMPYPLDEFVSNKANVEYAIANYLHGADNMATDVWWASKK
[1]
  glycan array binding signal (z-score): 19.1
[2]
  glycan array binding signal (z-score): 0.265
[3]
  glycan array binding signal (z-score): -0.326
[4]
  glycan array binding signal (z-score): -0.32
[5]
  glycan array binding signal (z-score): -0.398
[6]
  glycan array binding signal (z-score): -0.343
[7]
  glycan array binding signal (z-score): -0.267
[8]
  glycan array binding signal (z-score): 2
[9]
  glycan array binding signal (z-score): -0.398
[10]
  glycan array binding signal (z-score): -0.387
[11]
  glycan array binding signal (z-score): -0.371
[12]
  glycan array binding signal (z-score): -0.377
[13]
  glycan array binding signal (z-score): 0.04
[14]
  glycan array binding signal (z-score): -0.338
[15]
  glycan array binding signal (z-score): -0.329
[16]
  glycan array binding signal (z-score): -0.363
[17]
  glycan array binding signal (z-score): -0.32
[18]
  glycan array binding signal (z-score): -0.356
[19]
  glycan array binding signal (z-score): 1.81
[20]
  glycan array binding signal (z-score): 0.297
[21]
  glycan array binding signal (z-score): 5.2
[22]
  glycan array binding signal (z-score): -0.083
